Results reported in PubChem BioAssay.
Active and inactive are the calls of the source. Unless noted, how the calls were made is not given here.

Legend:
[1] = compounds binding Alexa647 anti-His antibody – biochemical, small-molecule microarray, 635 nm fluorescence, artefact control for SMM control protein annotation, primary screen (AID 1128); settings: higher = more signal;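 further: score merges feature fluorescence with signal-to-noise for each printed compound spot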
[2] = tested on: Human papillomavirus type 1a E7 protein (residues 1-88); experiment: HPV1a E7 small-molecule binders, primary screen, biochemical, small-molecule microarray, residues 1-88, 635 nm (AID 1129); settings: small-molecule microarray binding, fluorescence 635 nm; higher = more signal
[3] = target: Focal adhesion kinase 1 (Homo sapiens) (UniProt Q05397); experiment: PTK2 protein binding on printed compound slides – biochemical, small-molecule microarray, 635/667 nm fluorescence, BSA, DTT, primary screen (AID 1130); settings: 635 nm fluorescence, higher = more signal;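 further: composite of spot emission at 667 nm and signal to noise over triplicate slides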
[4] = tested on: Fibrinogen (Alexa647-labelled); experiment: Alexa647-fibrinogen binding to printed small molecules – biochemical, small-molecule microarray, 635/667 nm fluorescence, artefact control for SMM control-protein annotation, profiling panel (AID 1131); settings: fibrinogen-A647 binding fluorescence, higher = more signal;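 further: z-score merges 667 nm fluorescence with per-spot signal-to-noise over triplicate slides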
[5] = target: Follistatin (Homo sapiens) (UniProt P19883); experiment: FST protein binding to printed compounds – biochemical, small-molecule microarray, 635/667 nm fluorescence, primary screen (AID 1132); settings: 635 nm fluorescence, higher = more signal
[6] = target: Fibroblast growth factor 2 (Homo sapiens) (UniProt P09038); experiment: basic fibroblast growth factor binding to printed compounds – biochemical, small-molecule microarray, 635/667 nm fluorescence, primary screen (AID 1133); settings: FGF2, fluorescence 635/667, higher = more signal
[7] = JC-1 mitochondrial potential readout, lung cancer cells – cell-based, A549, JC-1 fluorescence, basal, 24 h, 100 nL, profiling panel (AID 1138); settings: higher = more signal;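 further: A549 lung adenocarcinoma cells under basal conditions with no added stimulus; test concentration not given here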
Lefty1 = Lefty1 protein binding to printed compounds – biochemical, small-molecule microarray, 635/667 nm fluorescence, primary screen (AID 1139); settings: fluorescence 635/667, higher = more signal
[8] = tested on: wheat germ agglutinin (Triticum aestivum), Alexa647-labelled; experiment: Alexa647-WGA lectin binding to printed small molecules – biochemical, small-molecule microarray, 635/667 nm fluorescence, artefact control for SMM control-protein annotation, profiling panel (AID 1140); settings: WGA-A647 binding, 635 nm fluorescence, higher = more signal;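 further: score merges 667 nm feature emission with signal to noise over triplicate slides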
[9] = target: Luciferin 4-monooxygenase (Photinus pyralis) (UniProt P08659); experiment: inhibition of purified Photinus pyralis luciferase – biochemical, luminescence, purified enzyme, 2006 set, primary screen (AID 1141); settings: purified firefly luciferase, SteadyGlo luminescence, 30 min; higher = more signal, called active from +8 up or from −8 down;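 further: cell-free assay with purified firefly luciferase at 100 ng per well in PBS; test concentration not given here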
[10] = tested on: Wnt5a (protein binding on small-molecule microarray); experiment: small molecules binding Wnt5a protein – biophysical, small-molecule microarray, 635/667 nm fluorescence, primary screen (AID 1142); settings: 635 nm fluorescence, higher = more signal;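 further: fluorescence read at 667 nm with signal to noise per printed feature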
[11] = ATP-based viability of Huh7 replicon cells – cell-based, CellTiter-Glo luminescence, basal, 48 h, cytotoxicity control for HCV replication inhibitor project, primary screen (AID 1143); settings: higher = more signal, called active from +8 up or from −8 down;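 further: Huh7 hepatoma cells carrying a hepatitis C replication reporter with no stimulus; test concentration not given here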
[12] = Pseudomonas biofilm growth suppression – PAO1 strain, BacTiter-Glo luminescence, LB-PBS, primary screen (AID 1144); settings: P. aeruginosa PAO1 biofilm, 12 h, higher = more signal
[13] = basal CRE-LacZ reporter activity in PC12 – cell-based, unstimulated, primary screen (AID 1145); settings: no forskolin, luminescence, 4.5 h, higher = more signal, called active from +8 up or from −8 down
[14] = forskolin-driven CRE-LacZ activity in PC12 – cell-based, CRE-LacZ reporter, forskolin-stimulated, primary screen (AID 1146); settings: luminescence, 4.5 h, higher = more signal, called active from +8 up or from −8 down;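 further: PC12 cells with 6xCRE LacZ reporter stimulated by forskolin 10 µM; beta-galactosidase reporter signal reflecting CREB driven transcription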
[15] = target: Streptavidin (Streptomyces avidinii) (UniProt P22629); experiment: compounds binding control protein streptavidin – biophysical, small-molecule microarray, 635/667 nm fluorescence, artefact control for SMM compound annotation, primary screen (AID 1147); settings: higher = more signal;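 further: signal reflects streptavidin binding to arrayed compounds as a control protein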
[16] = probe aInhba binding on compound microarray – biochemical, small-molecule microarray, 635/667 nm fluorescence, primary screen (AID 1148); settings: higher = more signal;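 further: score merges 667nm spot fluorescence with signal-to-noise for antibody binding to printed compounds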
Torsin-1A (Homo sapiens) [17] = target: Torsin-1A (Homo sapiens) (UniProt O14656); experiment: TOR1A wild-type binding on microarray – cell lysate, small-molecule microarray, lysate, 635/667 nm, primary screen (AID 1149); settings: COS7 hTOR1A-WT lysate, 635 nm fluorescence, higher = more signal
Torsin-1A (Homo sapiens) [18] = target: Torsin-1A (Homo sapiens) (UniProt O14656); experiment: torsin A mutant lysate binding on microarrays – cell lysate, small-molecule microarray, COS7 lysate, 635/667 nm fluorescence, primary screen (AID 1150); settings: COS7 hTOR1A mutant lysate, 635 nm fluorescence, higher = more signal;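 further: score pools 667 nm emission and signal to noise measuring lysate protein binding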
[19] = tested on: Sonic hedgehog protein (Shh); experiment: Sonic hedgehog microarray binding compounds – biochemical, small-molecule microarray, 635/667 nm fluorescence, primary screen (AID 1151); settings: 635 nm fluorescence, higher = more signal;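 further: Shh protein binding to compounds spotted on small-molecule microarray slides; score combines spot fluorescence intensity with signal-to-noise across triplicate slides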

Chain of Focal adhesion kinase 1 (Homo sapiens) (Q05397 whole entry, looked up): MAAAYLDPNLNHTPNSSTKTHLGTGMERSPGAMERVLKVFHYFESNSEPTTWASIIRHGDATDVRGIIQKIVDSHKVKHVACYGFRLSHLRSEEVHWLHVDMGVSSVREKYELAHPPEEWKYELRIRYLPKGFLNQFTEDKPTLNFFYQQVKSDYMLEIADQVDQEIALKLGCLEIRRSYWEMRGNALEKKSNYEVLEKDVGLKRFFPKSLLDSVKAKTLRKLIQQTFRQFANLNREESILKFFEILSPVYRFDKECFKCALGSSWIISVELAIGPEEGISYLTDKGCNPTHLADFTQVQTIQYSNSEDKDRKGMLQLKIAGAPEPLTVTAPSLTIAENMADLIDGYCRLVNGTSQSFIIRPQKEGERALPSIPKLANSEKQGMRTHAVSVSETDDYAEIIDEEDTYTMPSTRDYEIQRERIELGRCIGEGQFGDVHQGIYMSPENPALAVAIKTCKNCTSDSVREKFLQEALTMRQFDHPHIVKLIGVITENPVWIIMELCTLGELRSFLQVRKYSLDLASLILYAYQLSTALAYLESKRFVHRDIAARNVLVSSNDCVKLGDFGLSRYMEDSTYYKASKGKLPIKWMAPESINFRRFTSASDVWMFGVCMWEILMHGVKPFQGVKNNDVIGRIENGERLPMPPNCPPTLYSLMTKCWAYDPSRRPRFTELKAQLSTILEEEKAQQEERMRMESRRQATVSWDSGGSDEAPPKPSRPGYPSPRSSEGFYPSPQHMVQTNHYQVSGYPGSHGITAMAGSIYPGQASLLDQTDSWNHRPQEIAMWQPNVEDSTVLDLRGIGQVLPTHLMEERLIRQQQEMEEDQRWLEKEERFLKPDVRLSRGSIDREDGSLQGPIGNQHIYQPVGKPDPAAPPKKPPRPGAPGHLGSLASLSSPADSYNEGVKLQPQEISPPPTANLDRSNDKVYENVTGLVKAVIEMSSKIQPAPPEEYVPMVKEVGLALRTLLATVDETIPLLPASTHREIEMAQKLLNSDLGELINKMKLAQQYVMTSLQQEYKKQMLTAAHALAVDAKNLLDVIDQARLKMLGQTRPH
Chain of Torsin-1A (Homo sapiens) (O14656 whole entry, looked up): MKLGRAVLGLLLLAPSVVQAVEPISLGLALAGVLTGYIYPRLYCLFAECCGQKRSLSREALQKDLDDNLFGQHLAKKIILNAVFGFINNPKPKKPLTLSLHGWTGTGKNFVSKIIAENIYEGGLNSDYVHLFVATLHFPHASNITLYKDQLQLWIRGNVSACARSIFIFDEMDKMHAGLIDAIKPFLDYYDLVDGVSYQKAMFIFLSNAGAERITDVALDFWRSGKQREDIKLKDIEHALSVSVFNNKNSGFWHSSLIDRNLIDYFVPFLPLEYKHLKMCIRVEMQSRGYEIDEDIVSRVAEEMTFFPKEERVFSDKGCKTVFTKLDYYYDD
Chain of Streptavidin (Streptomyces avidinii) (P22629 whole entry, looked up): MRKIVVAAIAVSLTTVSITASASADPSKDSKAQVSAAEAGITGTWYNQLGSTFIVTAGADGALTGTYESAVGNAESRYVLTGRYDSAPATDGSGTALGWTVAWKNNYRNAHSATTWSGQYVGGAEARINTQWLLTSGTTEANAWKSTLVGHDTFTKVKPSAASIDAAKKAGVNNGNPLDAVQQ
Chain of Follistatin (Homo sapiens) (P19883 whole entry, looked up): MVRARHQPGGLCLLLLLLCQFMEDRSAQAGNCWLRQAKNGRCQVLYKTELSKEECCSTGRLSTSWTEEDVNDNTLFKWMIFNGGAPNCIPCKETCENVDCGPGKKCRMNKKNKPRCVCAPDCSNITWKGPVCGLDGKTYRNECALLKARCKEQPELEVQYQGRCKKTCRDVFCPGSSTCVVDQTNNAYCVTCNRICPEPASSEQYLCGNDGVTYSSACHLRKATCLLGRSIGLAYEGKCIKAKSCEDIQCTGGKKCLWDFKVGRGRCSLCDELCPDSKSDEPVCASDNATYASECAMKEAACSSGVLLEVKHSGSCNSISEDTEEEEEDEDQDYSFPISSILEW
Chain of Luciferin 4-monooxygenase (Photinus pyralis) (P08659 whole entry, looked up): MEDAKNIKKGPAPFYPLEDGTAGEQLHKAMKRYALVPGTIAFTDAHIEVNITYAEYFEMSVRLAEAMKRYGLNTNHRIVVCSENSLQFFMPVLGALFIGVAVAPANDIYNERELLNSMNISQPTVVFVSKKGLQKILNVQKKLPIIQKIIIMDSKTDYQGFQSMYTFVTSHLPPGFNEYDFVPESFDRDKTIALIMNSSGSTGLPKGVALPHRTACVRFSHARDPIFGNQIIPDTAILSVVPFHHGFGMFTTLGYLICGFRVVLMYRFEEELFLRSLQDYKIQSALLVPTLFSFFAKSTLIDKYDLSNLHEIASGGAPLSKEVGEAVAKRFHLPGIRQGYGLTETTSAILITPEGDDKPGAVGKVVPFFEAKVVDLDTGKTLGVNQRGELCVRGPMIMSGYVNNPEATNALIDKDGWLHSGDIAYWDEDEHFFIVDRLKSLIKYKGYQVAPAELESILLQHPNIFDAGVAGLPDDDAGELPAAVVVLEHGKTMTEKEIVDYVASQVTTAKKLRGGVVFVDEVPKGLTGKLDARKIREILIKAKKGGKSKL
Chain of Fibroblast growth factor 2 (Homo sapiens) (P09038 whole entry, looked up): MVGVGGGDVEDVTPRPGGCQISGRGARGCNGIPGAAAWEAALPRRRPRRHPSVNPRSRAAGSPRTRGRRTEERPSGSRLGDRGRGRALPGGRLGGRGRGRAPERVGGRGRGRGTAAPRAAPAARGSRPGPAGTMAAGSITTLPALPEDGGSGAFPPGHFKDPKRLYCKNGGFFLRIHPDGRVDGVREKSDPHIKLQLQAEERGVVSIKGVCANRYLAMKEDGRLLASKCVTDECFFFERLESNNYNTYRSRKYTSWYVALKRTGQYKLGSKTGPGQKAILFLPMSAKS

| Structure (SMILES) | composite z-score [1] | composite z-score [2] | composite z-score [3] | composite z-score [4] | composite z-score [5] | composite z-score [6] | z-score [7] | composite z-score (Lefty1) | composite z-score [8] | z-score [9] | composite z-score [10] | z-score [11] | z-score [12] | z-score [13] | z-score [14] | composite z-score [15] | composite z-score [16] | composite z-score (Torsin-1A (Homo sapiens) [17]) | composite z-score (Torsin-1A (Homo sapiens) [18]) | composite z-score [19] |
| --- | --- | --- | --- | --- | --- | --- | --- | --- | --- | --- | --- | --- | --- | --- | --- | --- | --- | --- | --- | --- |
| CCCC=C(CCC)[C@@H](NC(=O)c1ccc(-c2ccccc2)cc1)c1ccc(C(=O)OC)cc1 | 0.377 | 1.19 | 0.296 | 0.967 | 0.142 | -0.558 | -0.457 | -0.182 | 1.2 | 1.93 (inactive) | -0.0745 | -0.116 (inactive) | 0.29 (inactive) | 0.576 (inactive) | 0.381 (inactive) | 1.09 | 0.0872 | -0.162 | 0.0735 | -0.809 |
| COc1cccc([C@H]2Oc3ccc(OC)cc3C(=NO[C@H](C)c3cn([C@@H]4COC[C@H]4O)nn3)[C@@H]2O)c1 | 0.899 | -0.949 | -0.624 | -0.0637 | -1.16 | -0.805 | -1.16 | -0.601 | 0.0665 | 0.825 (inactive) | -0.104 | -2.16 (inactive) | -0.302 (inactive) | 6.84 (inactive) | 0.258 (inactive) | 1.44 | -0.182 | -0.102 | -0.119 | -0.223 |
| CC[C@@H](c1ccccc1)n1c(=O)n2n(c1=O)[C@H]1[C@H](O)[C@@H]3O[C@@H]3C(=NOCC(C)C)[C@H]1CC2 | 0.356 | 0.0566 | -0.267 | -0.203 | 0.38 | 0.0571 | -0.492 | 0.542 | -0.0401 | 0.292 (inactive) | -0.11 | 0.529 (inactive) | 0.51 (inactive) | 0.786 (inactive) | 0.671 (inactive) | -0.36 | -0.0405 | -0.132 | -0.115 | 0.636 |
| C[C@@H](c1ccccc1)N1C(=O)[C@H]2[C@H]3[C@H](O)[C@H](O)CC(=NOC[C@@H](O)COCc4ccco4)[C@@H]3CC[C@H]2C1=O | -0.623 | -0.604 | 0.126 | 0.448 | -0.761 | -0.728 | -0.62 | -0.809 | 0.112 | 0.558 (inactive) | -0.253 | 0.333 (inactive) | -0.0196 (inactive) | -0.292 (inactive) | 0.236 (inactive) | -0.485 | -0.176 | -0.304 | -0.294 | -0.494 |
| COc1ccc(CCNC(=O)[C@@H]2c3ccccc3C(=O)N(c3ccc(C)cn3)[C@H]2c2ccc(CO)cc2)cc1 | 0.315 | 0.469 | -0.34 | -2.21 | -0.25 | -0.609 | -0.61 | -1.17 | -0.293 | 0.85 (inactive) | -0.657 | 0.569 (inactive) | -0.456 (inactive) | 0.648 (inactive) | 0.459 (inactive) | -0.776 | -0.253 | -2.23 | -1.76 | -0.497 |
| CCN1C(=O)[C@H]2[C@H]3[C@H](O)[C@H](O)CC(=NOCC=C(C)CCC=C(C)C)[C@H]3CC[C@H]2C1=O | 0.918 | 1.1 | 0.123 | 0.0065 | 1.26 | 1.51 | -0.298 | 1.58 | -0.207 | -0.279 (inactive) | 0.249 | -0.327 (inactive) | -0.805 (inactive) | -0.0223 (inactive) | -0.323 (inactive) | -0.298 | -0.0471 | 0.896 | 0.43 | 1.77 |
| CO[C@@H]1COC(=O)[C@H](C)NC(=O)[C@@H](C)COC(=O)CCC[C@H]1C | -0.356 | 0.0754 | 0.574 | -0.796 | 0.775 | 0.851 | -0.816 | 0.784 | 0.405 | 0.981 (inactive) | -0.0361 | -0.639 (inactive) | 0.019 (inactive) | 0.085 (inactive) | 0.396 (inactive) | -0.185 | -0.128 | 0.738 | 0.462 | 1.24 |
| CC(=O)OC[C@H]1O[C@H](CC=NOC[C@@H](C)[C@H](OCc2ccccc2)C(C)C)C=C[C@@H]1OC(C)=O | -1.2 | 0.284 | -0.351 | -0.344 | 0.264 | 0.155 | -1.02 | 0.752 | -0.21 | 1.34 (inactive) | -0.0373 | -0.23 (inactive) | -0.369 (inactive) | 2.04 (inactive) | 0.494 (inactive) | -0.0152 | -0.0504 | -0.0387 | 0.0881 | 0.583 |
| CN1C(=O)C2C=CC(C(O)C(c3ccccc3)c3ccccc3)N(NC(=O)OC(C)(C)C)C2C1=O (stereo not given) | 1.88 | 1.18 | 0.666 | 0.973 | 1.03 | 0.0319 | -0.0852 | 0.895 | 1.09 | -0.0519 (inactive) | 0.843 | -0.0027 (inactive) | 0.417 (inactive) | -0.136 (inactive) | 0.0964 (inactive) | 1.68 | 0.72 | -0.05 | 0.848 | -0.587 |
| [N-]=[N+]=Nc1ccccc1C[C@@]1(C(N)=O)N=C(c2ccc(OCCCO)cc2)O[C@@H]1c1ccccc1 | 0.42 | 1.02 | 0.645 | -0.367 | 0.283 | -0.403 | -0.971 | -1.27 | 0.402 | -3.86 (inactive) | 0.0445 | -4.04 (inactive) | -0.616 (inactive) | 0.377 (inactive) | -1.39 (inactive) | 1.08 | 0.0561 | 0.296 | 0.355 | -0.714 |
